From PubChem BioAssay come the findings set out here.

Assay [1] can be described thus: binders of probe aFSTL3 on microarray, primary screen, stem cell growth factor project, biochemical, small-molecule microarray, fluorescence 635/667 (AID 1064).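 Further: measures binding of the biotinylated anti-FSTL3 antibody to printed compounds.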 The settings on record: higher = more signal.
The nature of assay [2]: binders from COS7 lysate, DM2A8 probe, primary screen, torsin A project, cell lysate, small-molecule microarray, fluorescence 635/667 (AID 1065). The settings on record: higher = more signal, COS7 lysate expressing mutant human TOR1A.
Assay [3] can be described thus: binders of probe aFGF2 on microarray, primary screen, stem cell growth factor project, biochemical, small-molecule microarray, fluorescence 635/667 (AID 1067).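 Further: measures binding of biotinylated aFGF2 protein to printed compounds on slides; z-score merges feature fluorescence and signal-to-noise across triplicate slides.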 The conditions noted are these: higher = more signal.
Assay [4] can be described thus: binders of probe aFGF10 on microarray, primary screen, stem cell growth factor project, biochemical, small-molecule microarray, fluorescence 635/667 (AID 1071).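 Further: score merges 667 nm spot intensity and signal to noise from triplicate slides.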 The conditions noted are these: higher = more signal.
Assay [5] deals with Neurogenic locus notch homolog protein 2 (Homo sapiens) (UniProt Q04721). As to the kind of experiment: Notch2 binders on small-molecule microarrays, primary screen, biochemical, small-molecule microarray, 635 nm fluorescence, stem cell growth factors (AID 1073). The conditions noted are these: Notch2 binding, higher = more signal.
Neurogenic locus notch homolog protein 2 (Homo sapiens), sequence (Q04721 whole entry, looked up, canonical isoform): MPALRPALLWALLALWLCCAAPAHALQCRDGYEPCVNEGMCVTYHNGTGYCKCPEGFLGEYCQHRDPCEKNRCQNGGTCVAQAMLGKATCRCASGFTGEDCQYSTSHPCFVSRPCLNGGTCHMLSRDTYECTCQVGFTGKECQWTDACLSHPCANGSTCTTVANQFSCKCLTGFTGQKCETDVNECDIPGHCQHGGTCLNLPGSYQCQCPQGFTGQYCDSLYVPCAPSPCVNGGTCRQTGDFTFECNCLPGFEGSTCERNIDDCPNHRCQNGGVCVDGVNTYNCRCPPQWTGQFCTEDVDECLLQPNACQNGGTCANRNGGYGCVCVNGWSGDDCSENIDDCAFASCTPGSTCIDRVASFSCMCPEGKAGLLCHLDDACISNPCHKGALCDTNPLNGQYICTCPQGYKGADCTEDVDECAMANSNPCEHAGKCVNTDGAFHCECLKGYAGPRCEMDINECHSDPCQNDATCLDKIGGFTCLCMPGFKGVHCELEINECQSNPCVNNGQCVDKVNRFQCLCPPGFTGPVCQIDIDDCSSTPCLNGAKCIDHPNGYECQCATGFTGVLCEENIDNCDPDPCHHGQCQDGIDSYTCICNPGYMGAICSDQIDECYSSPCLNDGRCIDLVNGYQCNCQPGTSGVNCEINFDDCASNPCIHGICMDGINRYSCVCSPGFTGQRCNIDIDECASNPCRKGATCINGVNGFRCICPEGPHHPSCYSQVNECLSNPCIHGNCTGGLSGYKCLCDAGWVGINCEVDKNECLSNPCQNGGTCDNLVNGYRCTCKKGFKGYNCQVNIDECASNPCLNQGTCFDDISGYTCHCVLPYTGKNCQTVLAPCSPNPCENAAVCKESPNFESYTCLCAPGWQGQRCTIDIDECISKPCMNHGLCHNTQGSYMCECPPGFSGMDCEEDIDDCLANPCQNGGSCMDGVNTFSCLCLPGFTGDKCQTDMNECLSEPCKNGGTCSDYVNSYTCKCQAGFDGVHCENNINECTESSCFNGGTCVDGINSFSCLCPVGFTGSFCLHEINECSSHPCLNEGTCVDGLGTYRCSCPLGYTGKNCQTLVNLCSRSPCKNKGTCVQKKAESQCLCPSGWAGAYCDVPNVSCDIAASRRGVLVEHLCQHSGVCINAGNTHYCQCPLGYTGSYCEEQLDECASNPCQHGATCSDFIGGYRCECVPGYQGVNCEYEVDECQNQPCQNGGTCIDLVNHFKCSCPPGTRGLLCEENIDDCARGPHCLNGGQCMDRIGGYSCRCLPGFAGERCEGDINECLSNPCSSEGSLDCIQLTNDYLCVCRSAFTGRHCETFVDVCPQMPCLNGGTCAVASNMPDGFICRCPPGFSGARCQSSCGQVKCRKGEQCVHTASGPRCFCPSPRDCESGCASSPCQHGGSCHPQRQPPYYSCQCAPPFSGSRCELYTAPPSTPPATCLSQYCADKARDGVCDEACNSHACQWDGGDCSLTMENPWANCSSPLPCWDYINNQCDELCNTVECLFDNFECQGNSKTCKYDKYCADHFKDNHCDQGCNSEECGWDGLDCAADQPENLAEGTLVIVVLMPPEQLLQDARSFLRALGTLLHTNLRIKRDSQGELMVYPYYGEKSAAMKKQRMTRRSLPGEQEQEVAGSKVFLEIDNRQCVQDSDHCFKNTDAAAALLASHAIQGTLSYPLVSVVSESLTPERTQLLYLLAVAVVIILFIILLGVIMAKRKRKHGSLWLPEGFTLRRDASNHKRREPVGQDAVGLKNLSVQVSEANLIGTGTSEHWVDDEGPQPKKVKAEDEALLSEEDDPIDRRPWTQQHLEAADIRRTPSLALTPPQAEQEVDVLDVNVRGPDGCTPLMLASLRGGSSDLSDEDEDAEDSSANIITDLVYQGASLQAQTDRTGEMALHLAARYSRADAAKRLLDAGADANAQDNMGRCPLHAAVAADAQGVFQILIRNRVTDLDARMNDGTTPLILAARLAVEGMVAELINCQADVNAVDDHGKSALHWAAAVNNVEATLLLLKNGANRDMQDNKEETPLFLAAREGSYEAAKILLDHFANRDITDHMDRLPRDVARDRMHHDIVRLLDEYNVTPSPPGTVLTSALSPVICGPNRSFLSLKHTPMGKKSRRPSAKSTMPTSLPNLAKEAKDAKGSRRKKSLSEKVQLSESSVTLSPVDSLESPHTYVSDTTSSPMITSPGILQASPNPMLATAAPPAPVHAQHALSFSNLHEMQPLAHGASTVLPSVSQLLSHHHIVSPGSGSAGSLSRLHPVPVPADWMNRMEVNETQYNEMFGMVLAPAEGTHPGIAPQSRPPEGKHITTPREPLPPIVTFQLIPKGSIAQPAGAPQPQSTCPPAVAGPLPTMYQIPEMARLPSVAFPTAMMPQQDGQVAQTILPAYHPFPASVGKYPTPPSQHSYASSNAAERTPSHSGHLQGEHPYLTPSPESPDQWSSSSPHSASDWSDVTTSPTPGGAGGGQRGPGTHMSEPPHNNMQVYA
The target in assay [6] is Pro-neuregulin-1, membrane-bound isoform (Homo sapiens) (UniProt Q02297). The experiment in a line: NRG1 binders on small-molecule microarrays, primary screen, psychiatric disease protein project, biochemical, small-molecule microarray, fluorescence 635/667 (AID 1075).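 Further: score combines 667 nm spot fluorescence with signal to noise.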 The settings on record: NRG1 binding, 635 nm fluorescence, higher = more signal.
The test system of assay [7] is Neuregulin-1 EGF-like domain. As to the kind of experiment: binders of neuregulin-1 EGF-like domain, primary screen, biochemical, small-molecule microarray, 635 nm fluorescence (AID 1081).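 Further: binding of the protein to compounds printed on small-molecule microarray slides.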 The conditions noted are these: small-molecule microarray binding, higher = more signal.
A short description of assay [8]: FRG1 promoter luciferase signal modulators, primary screen, FRG1 inhibition for FSHD, cell-based, C2C12 myotubes, firefly/Renilla luciferase, luminescence (AID 1084). The conditions noted are these: higher = more signal, called active from +8 up or from −8 down.
Assay [9] can be described thus: binders of probe aFST on microarray, primary screen, stem cell growth factor project, biochemical, small-molecule microarray, fluorescence 635/667 (AID 1086).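 Further: score merges 667 nm fluorescence with signal-to-noise of each printed compound spot.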 The settings on record: higher = more signal.
The nature of assay [10]: binders of probe aHhip on microarray, primary screen, stem cell growth factor project, biochemical, small-molecule microarray, fluorescence 635/667 (AID 1087).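 Further: score merges spot fluorescence at 667nm with spot signal to noise ratio.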 The conditions noted are these: higher = more signal.
Assay [11] relates to PRMT1 (protein arginine N-methyltransferase 1). The experiment in a line: PRMT1 binders on small-molecule microarrays, primary screen, biochemical, small-molecule microarray, 635 nm fluorescence (AID 1088).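 Further: binding of Prmt1 protein to compounds spotted on small-molecule microarray slides.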 The conditions noted are these: small-molecule microarray binding, higher = more signal.
Assay [12] is described as follows: yeast growth modulation, basal conditions, primary screen, YJM789 clinical isolate, OD600, 24 h (AID 1089).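 Further: growth of clinical yeast isolate S. cerevisiae YJM 789 seeded 1000 cells per well; test concentration not given here.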 The settings on record: S. cerevisiae YJM789 growth, higher = more signal, called active from +8 up or from −8 down.
A short description of assay [13]: fission yeast growth modulation, primary screen, strain 972, OD600, 24 h, no modulator (AID 1090).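 Further: basal condition with compound alone and no growth modifier present; test concentration not given here.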 The settings on record: S. pombe 972 growth, higher = more signal, called active from +8 up or from −8 down.
Assay [14] can be described thus: S. cerevisiae growth modulation with rapamycin, primary screen, strain BY4716, OD600, 96 h (AID 1091). Further: test concentration not given here. The settings on record: higher = more signal, called active from +8 up or from −8 down.
The target of assay [15] is Torsin-1A-interacting protein 2 (Homo sapiens) (UniProt Q8NFQ8). As to the kind of experiment: LULL1 binders on small-molecule microarray, primary screen, cell lysate, human LULL1 lysate, 635/667 nm fluorescence (AID 1092).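 Further: probe is lysate of COS7 cells overexpressing human LULL1; score merges per-feature 667 nm fluorescence with signal-to-noise.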 The conditions noted are these: hLULL1 lysate binding, 635 nm fluorescence, higher = more signal.
Assay [16] is described as follows: E. coli growth modulation, two-sided OD650, primary screen, E. coli filamentation project, strain DRC41, 24 h (AID 1093).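 Further: MC1000 strain lacking acrAB efflux and sulA so SOS filamentation is blocked; test concentration not given here.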 The settings on record: OD650, 24 h, higher = more signal, called active from +8 up or from −8 down.
Assay [17] can be described thus: small-molecule microarray binders of probe aLefty2, primary screen, biochemical, biotinylated probe, 635/667 nm fluorescence (AID 1094).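 Further: score merges spot fluorescence near 667 nm with spot signal-to-noise ratio.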 The conditions noted are these: higher = more signal.
Assay [18] relates to Noggin (protein binding on small-molecule microarray). The experiment in a line: Noggin binders on small-molecule microarray, primary screen, biochemical, 635/667 nm fluorescence (AID 1095).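 Further: score merges 667 nm feature fluorescence with signal to noise over triplicate slides.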 The settings on record: 635 nm fluorescence, higher = more signal.
Assay [19] concerns the target Neurogenic locus notch homolog protein 3 (Homo sapiens) (UniProt Q9UM47). As to the kind of experiment: NOTCH3 binders on small-molecule microarray, primary screen, biochemical, 635/667 nm fluorescence (AID 1096). The conditions noted are these: NOTCH3 binding, 635 nm fluorescence, higher = more signal.
The nature of assay [20]: small-molecule microarray binders of probe aEGFR, primary screen, biochemical, biotinylated probe, 635/667 nm fluorescence (AID 1097).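 Further: probe is a biotinylated anti-EGFR antibody binding compounds printed on slides; score combines fluorescence near 667 nm and signal to noise of each spot.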 The settings on record: higher = more signal.

“And” between values parts separate entries of the source, which are not always exact repeats. Identical values can stand only once. The source made the active and inactive calls.

Neurogenic locus notch homolog protein 3 (Homo sapiens), sequence (Q9UM47 whole entry, looked up): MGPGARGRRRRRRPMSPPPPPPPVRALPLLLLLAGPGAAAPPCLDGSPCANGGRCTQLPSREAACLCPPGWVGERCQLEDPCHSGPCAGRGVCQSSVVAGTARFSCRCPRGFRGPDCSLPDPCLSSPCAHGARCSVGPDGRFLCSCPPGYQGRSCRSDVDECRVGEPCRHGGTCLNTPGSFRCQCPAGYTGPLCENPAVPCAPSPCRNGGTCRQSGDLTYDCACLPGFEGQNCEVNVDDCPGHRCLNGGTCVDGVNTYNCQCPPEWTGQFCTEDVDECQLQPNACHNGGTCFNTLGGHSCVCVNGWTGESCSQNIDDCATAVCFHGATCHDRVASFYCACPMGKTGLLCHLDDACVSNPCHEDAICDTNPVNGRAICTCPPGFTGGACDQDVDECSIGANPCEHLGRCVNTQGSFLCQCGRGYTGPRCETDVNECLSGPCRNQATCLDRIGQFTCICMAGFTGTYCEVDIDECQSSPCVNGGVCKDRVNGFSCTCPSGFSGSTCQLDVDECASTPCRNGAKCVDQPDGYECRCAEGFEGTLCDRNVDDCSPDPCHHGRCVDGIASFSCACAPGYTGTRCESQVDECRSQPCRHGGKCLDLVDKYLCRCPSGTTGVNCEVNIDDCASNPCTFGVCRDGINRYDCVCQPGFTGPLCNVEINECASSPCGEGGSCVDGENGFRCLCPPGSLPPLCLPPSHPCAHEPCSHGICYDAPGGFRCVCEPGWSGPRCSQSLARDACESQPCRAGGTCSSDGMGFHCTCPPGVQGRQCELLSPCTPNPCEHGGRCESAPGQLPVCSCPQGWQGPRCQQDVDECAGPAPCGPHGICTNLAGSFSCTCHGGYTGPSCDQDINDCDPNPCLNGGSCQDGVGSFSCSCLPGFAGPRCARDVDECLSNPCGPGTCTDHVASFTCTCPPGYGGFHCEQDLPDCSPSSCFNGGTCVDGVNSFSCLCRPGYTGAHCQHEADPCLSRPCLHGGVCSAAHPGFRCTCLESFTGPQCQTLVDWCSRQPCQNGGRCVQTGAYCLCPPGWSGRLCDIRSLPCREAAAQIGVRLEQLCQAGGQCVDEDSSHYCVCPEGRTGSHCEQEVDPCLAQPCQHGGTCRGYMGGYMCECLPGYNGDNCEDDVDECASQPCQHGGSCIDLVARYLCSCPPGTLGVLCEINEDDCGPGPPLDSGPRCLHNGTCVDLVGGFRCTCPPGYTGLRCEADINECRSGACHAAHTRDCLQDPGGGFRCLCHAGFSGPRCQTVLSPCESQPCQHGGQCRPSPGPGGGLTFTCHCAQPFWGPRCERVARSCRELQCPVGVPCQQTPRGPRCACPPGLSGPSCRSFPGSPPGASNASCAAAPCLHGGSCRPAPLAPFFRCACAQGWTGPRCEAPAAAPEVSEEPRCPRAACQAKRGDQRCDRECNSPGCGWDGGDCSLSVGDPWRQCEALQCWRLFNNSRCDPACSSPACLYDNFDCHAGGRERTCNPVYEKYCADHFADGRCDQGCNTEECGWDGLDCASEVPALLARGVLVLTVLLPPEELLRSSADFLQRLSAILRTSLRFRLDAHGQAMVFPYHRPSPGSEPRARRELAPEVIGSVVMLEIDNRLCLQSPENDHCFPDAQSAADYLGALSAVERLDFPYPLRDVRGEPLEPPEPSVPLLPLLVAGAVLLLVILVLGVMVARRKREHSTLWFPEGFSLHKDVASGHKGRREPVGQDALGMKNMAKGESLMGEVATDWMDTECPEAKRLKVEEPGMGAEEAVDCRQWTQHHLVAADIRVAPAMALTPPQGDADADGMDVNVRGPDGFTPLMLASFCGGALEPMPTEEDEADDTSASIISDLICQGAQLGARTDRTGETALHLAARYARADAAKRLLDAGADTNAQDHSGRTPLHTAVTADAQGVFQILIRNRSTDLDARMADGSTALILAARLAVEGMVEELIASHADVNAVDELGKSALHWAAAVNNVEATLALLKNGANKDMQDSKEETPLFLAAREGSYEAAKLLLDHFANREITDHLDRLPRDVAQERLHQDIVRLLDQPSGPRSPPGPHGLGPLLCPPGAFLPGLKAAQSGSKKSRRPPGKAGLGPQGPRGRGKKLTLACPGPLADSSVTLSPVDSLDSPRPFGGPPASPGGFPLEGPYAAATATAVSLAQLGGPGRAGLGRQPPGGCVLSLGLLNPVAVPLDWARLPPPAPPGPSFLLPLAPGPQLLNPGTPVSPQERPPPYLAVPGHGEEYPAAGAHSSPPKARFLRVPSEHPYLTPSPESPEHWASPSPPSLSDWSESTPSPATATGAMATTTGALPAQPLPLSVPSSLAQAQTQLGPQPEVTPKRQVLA

As to `C=CCN(CCCCC)C(=O)C1N(C(C)(C)CO)C(=O)C2C(C(=O)O)C3C=CC21O3` (stereo not given), the composite z-score in assay [1] was 0.215 and 0.754; in [2], -0.806 and -0.866; in [3], -0.223 and -0.193; in assay [4], -1.26 and -2.17; in [5], -1.64 and -2.02; in assay [6], -0.729 and 1.18. The composite z-score in [7] is -0.369 and -0.726; in [9], -2.01 and -0.558; in assay [10], -0.261 and 0.0274; in assay [11], -1.11 and -1.37; in [15] it was -1.82 and -1.59; in assay [17], -0.202 and -0.159. In addition, the composite z-score was -2.03 and -1.91 in [18]; -1.09 and -0.779 in [19]; -0.258 and -0.301 in assay [20]. The z-score in [8] is 0.521 (inactive) and 1.02 (inactive); in [12] it was -0.447 (inactive) and -1.11 (inactive); in assay [13], -0.342 (inactive) and -0.0005 (inactive); in assay [14] it was -0.402 (inactive) and -0.177 (inactive); in assay [16] it was -0.373 (inactive) and -0.262 (inactive).

`C=CCN(C(=O)C(c1cccs1)N(CCOCCO)C(=O)/C=C\C(=O)O)c1ccc(OC)cc1` (stereo not given): the composite z-score was -0.454 and 0.71 in [1]; -0.415 and -1.59 in assay [2]; -0.103 and -0.186 in assay [3]; -0.729 and -1.06 in assay [4]; -1.03 and -1.83 in [5]; -0.933 and -1.12 in [6]. Further, the composite z-score in assay [7] was -0.247 and -0.936; in [9], -0.348 and -0.687; in assay [10], -0.301 and -0.226; in assay [11], -1.56 and -0.685; in [15], -1.45 and -0.709; in assay [17], -0.25 and -0.299. Also, the composite z-score in assay [18] was -0.482 and -1.39; in [19] it was -1.2 and -0.655; in assay [20], -0.172 and -0.316. Moreover, the z-score is -0.993 (inactive) and -0.205 (inactive) in assay [8]; -2.54 (inactive) and -0.463 (inactive) in assay [12]; -0.314 (inactive) and -2.05 (inactive) in assay [13]; -1.51 (inactive) and -0.835 (inactive) in assay [14]; 2.74 (inactive) and 2.71 (inactive) in [16].

In the case of `CCOC(=O)c1ccc(NC(=O)O[C@H]2[C@H](OC(=O)Nc3ccccc3)[C@@H](OC(=O)Nc3ccccc3)[C@@H](OC)O[C@@H]2CO)cc1`, the composite z-score in assay [1] is 0.181 and 0.179; in [2] it was 0.791 and 0.936; in assay [3] it was 0.211 and 0.164; in [4] it was 1.01 and 1.18; in [5] it was 1.59 and 1.44; in assay [6] it was 1.46 and 1.3. For the same molecule, the composite z-score in assay [7] was 1.33 and 1.43; in assay [9], 1.29 and 1.2; in [10] it was 0.167 and 0.24; in assay [11], 1.53 and 1.54; in assay [15] it was 3.22 and 3.23; in assay [17] it was 0.244 and 0.0626. The composite z-score in [18] was 0.893 and 0.71; in [19], 1.02 and 1.08; in assay [20], 0.145 and 0.11. In addition, the z-score in assay [8] was 1.13 (inactive) and 0.183 (inactive); in assay [12], 1.77 (inactive) and 1.97 (inactive); in [13] it was 1.07 (inactive) and 1.71 (inactive); in assay [14], 4.37 (inactive) and 7.27 (inactive); in assay [16] it was -0.221 (inactive) and -1 (inactive).

For the molecule `C[C@@H]1CC[C@H]2C(=O)NC[C@@H](O)CN2[C@H]1c1ccc(Br)cc1`, the composite z-score in assay [1] is -0.194 and -0.181; in [2] it was 0.332 and 0.0997; in [3] it was -0.116 and -0.134; in assay [4] it was 0.23 and 0.0389; in [5] it was -0.556 and -0.244; in assay [6], 0.229 and -0.138. Further, the composite z-score in assay [7] was 0.693 and 0.72; in [9] it was -0.304 and 0.127; in assay [10], -0.3 and -0.134; in [11], -0.0838 and -0.473; in [15], 0.759 and -0.129; in assay [17] it was -0.136 and -0.253. Besides, the composite z-score in [18] was 0.561 and -0.0536; in assay [19] it was -0.0857 and -0.344; in assay [20] it was -0.171 and -0.0356. For the same molecule, the z-score in assay [8] was 0.674 (inactive) and -0.078 (inactive); in assay [12], -0.77 (inactive) and 0.443 (inactive); in [13], -0.0565 (inactive) and -0.0682 (inactive); in [14] it was -0.451 (inactive) and 0.389 (inactive); in [16] it was 0.0565 (inactive) and 0.377 (inactive).
